This is a sample that favours compounds with a hit; in the whole collection about 4.6% have one here.
PfHsp90 yeast 2 – reduces growth (ATP signal) of yeast expressing P. falciparum Hsp90 | AID 504621 | S. cerevisiae expressing PfHsp90, BacTiter-Glo ATP, 48 h; yeast lacking PDR1 and PDR3 efflux regulators | inhibition, % at 9.4 µM | 310,000 compounds, 0.32% hits;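 active = every replicate shows inhibition above about 80%, whatever the replicate mean, limit read from the data; inconclusive = mean inhibition reaches the set limit but some replicate falls short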;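 also: 0% = DMSO neutral controls and 100% = 20 µM radicicol positive controls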
TIM10 inh – TIM10 yeast growth inhibition | inhibition, % at 10 µM | AID 463195 | 330,000 compounds, 1.4% hits | S. cerevisiae TIM10 strain growth, BacTiter-Glo luminescence, 24 h;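 active = inhibition of 40% or more at the single tested concentration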;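 also: wild-type TIM10 isogenic control strain grown at permissive 25 °C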
NALP3 yeast inh – blocks the NALP3 inflammasome reconstituted in yeast; Yeast reconstituted NLRP3/ASC/caspase-1, beta-gal luminescence, 24 h; inhibition, % at 10 µM; 330,000 compounds, 0.39% hits; AID 2825;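 active = inhibition of 50% or more; inactive = inhibition below 50%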;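 also: plate controls were induced DMSO wells for no effect and uninduced yeast grown without galactose for full effect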
tim10-1 inh – inhibits growth of tim10-1 mutant yeast; 330,000 compounds, 2.2% hits; S. cerevisiae tim10-1 ts strain growth, BacTiter-Glo, 24 h; inhibition, % at 20 µM;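 active = inhibition of at least 40%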;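 also: mutant grown at 25 °C; 0% = DMSO wells with yeast and 100% = wells holding no yeast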
tim23-1 inh – inhibits growth of tim23-1 mutant yeast; S. cerevisiae tim23-1 growth, BacTiter-Glo luminescence, 24 h; inhibition, % at 20 µM; 330,000 compounds, 1.3% hits; AID 463212;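 active = growth inhibition of the mutant yeast at or above 50%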;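 also: temperature-sensitive mutant grown at 25 °C; plate controls were DMSO-treated mutant yeast for no effect and medium wells lacking yeast for full effect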
SKKanGAS inh – inhibitors of SKKanGAS S. pyogenes growth in kanamycin (SK-promoter or general growth effect). BacTiter-Glo, 6 h. inhibition, % at 7.5 µM. 300,000 compounds, 1.3% hits. AID 1662;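 active = mean replicate score, as percent of positive control median, at least 50; inconclusive = mean below 50 but one replicate at or above 50; inactive = mean and every replicate below 50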;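 also: strain carries kanamycin resistance gene driven by streptokinase promoter and grows in 40 µg/ml kanamycin; loss of luminescence reflects streptokinase promoter inhibition or plain growth inhibition; 0% = median of DMSO wells and 100% = positive control at its reference dose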
* = called active by the depositor; ? = inconclusive; · = not tested or not shown; ! = repeats disagree.

SMILES	PfHsp90 yeast 2	TIM10 inh	NALP3 yeast inh	tim10-1 inh	tim23-1 inh	SKKanGAS inh
Oc1ccc(-c2csc(-c3c[nH]c4ccccc34)n2)c(O)c1	-11	-15	22	-21	36	45
O=C(NNc1c2ccccc2nc2ccccc12)c1ccc(O)cc1O	13	8	29	3	-5	51*
O=C(Nc1ccc(S(=O)(=O)Nc2nccs2)cc1)c1ccccc1OC(F)F	47	2	17	-12	-1	·
Cc1nnc(SCC2=C(C(=O)O)N3C(=O)C(NC(=O)COc4ccccc4)C3SC2)s1 (configuration not stated)	9	-1	4	-16	11	·
Cc1ccc(S(=O)(=O)N2CCN(CC(=O)NCC3(N4CCOCC4)CCCCC3)CC2)cc1	2	6	13	-13	4	·
CCCCNc1c(-c2cccc(-c3cc(C(C)=O)cs3)c2)nc2ccc(C)cn12	-5	17	22	31	26	53*
COc1cc2c(cc1NC(=O)COc1ccccc1OC)oc1ccccc12	2	-10	2	19	-8	1
Cc1cc([N+](=O)[O-])ccc1NC(=O)CSc1nccc(=O)[nH]1	10	3	13	6	4	2
CCCn1c(NC(=O)C2COc3ccccc3O2)nc2ccccc21 (configuration not stated)	15	5	-3	4	-15	97*
O=C(CN1CCN(c2ccccc2)CC1)N/N=C/c1cccc(F)c1	-7	-4	14	14	12	-7
CC(=O)OCC1=C(C(=O)O)N2C(=O)C(NC(=O)Cn3nc(C(F)F)c(Cl)c3C)C2SC1 (configuration not stated)	57	4	18	-3	8	109*
Cc1cccc(NC(=O)CSCC(=O)N2CCN(C(=O)c3ccco3)CC2)c1	-4	10	7	7	-1	·
Cc1ccc(OCC(=O)N/N=C\c2ccc(C)o2)c([N+](=O)[O-])c1	0	·	·	·	·	3
Cc1ccc2cc(CN(Cc3cccs3)C(=O)c3ccco3)c3nnnn3c2c1C	·	25	12	14	29	63*
Cc1cc(N2C(=O)C(O)=C(C(=O)c3cc4ccccc4o3)C2c2cccc(Cl)c2)no1 (configuration not stated)	16	-1	4	15	15	83*
CCCCN(C)S(=O)(=O)c1ccc(C(=O)Nc2nnc(C3=COCCO3)o2)cc1	10	2	-8	15	18	9
N#Cc1cc(O)c(-n2nnc3ccccc32)cc1C#N	-21	7	2	-2	6	-7
O=C(CNC(=O)c1ccco1)NCC(=O)OCC(=O)c1ccc(Cl)c([N+](=O)[O-])c1	26	-3	0	-8	1	1
OCCOCCn1c(C2CCCN2c2nc(-c3ccc(F)cc3)cs2)nc2cc(Cl)c(Cl)cc21 (configuration not stated)	110*	0	18	1	-4	33
COC(=O)C1=C(C(=O)OC)C(c2cc(Br)ccc2O)c2sc(=O)[nH]c2S1 (configuration not stated)	-27	·	·	·	·	·
CN(C)c1ccc(C=c2c3ccccc3n3c2cc(-c2ccc(Cl)cc2)[n+]3C)cc1	-10	·	·	·	·	·
Cc1ccc(CNC(=O)C(=O)NCC2OCCN2S(=O)(=O)c2ccc(Cl)cc2)cc1 (configuration not stated)	-21	5	9	12	22	4
O=C(Cc1ccc(Cl)cc1)NNC(=S)NC(=O)c1cccs1	-21	23	30	-19	-23	82*
CCc1nnc(NS(=O)(=O)c2ccc(NCc3cc(Cl)cc(Cl)c3O)cc2)s1	2	8	23	-3	10	54*
O=C(Nc1nc2ccc(F)cc2s1)c1ccccn1	·	-7	31	35	41	98*
SMILES	PfHsp90 yeast 2	TIM10 inh	NALP3 yeast inh	tim10-1 inh	tim23-1 inh	SKKanGAS inh
Cc1c(C(=O)N/N=C/c2ccc(Cl)cc2)[nH]c2ccc(Cl)cc12	32	26	18	37	-17	56*
O=C(COC(=O)c1cc(S(=O)(=O)N2CCOCC2)c(Cl)cc1Cl)c1ccc[nH]1	7	10	16	12	37	·
COc1ccc(-c2cc3nc[nH]c(=O)c3s2)cc1	-2	9	10	15	22	56*
Cc1nn(C(=O)c2cccnc2)c(C)c1Sc1ccc(Br)cc1	11	19	27	-2	23	63*
CC(=O)n1c(=O)oc2ccccc21	-15	-1	2	-9	4	11
O=C(CSc1nc2ccccc2c(=O)n1Cc1ccccc1)Nc1ccc(Br)cc1C(=O)O	-11	-4	4	18	20	52*
Cc1c(Cl)cccc1NC(=O)c1cc(-c2ccccc2O)n[nH]1	26	-1	21	8	-11	-3
Cc1[nH]n2c(=O)cc(C(C)(C)C)nc2c1-c1ccccc1	12	5	-3	29	-3	89*
O=C(c1cccs1)N1CCC(c2nc3c(nnn3Cc3ccccc3Cl)c(=O)[nH]2)CC1	-7	-10	23	13	16	52*
COc1ccc(Cl)cc1C(=O)NNC(=S)NC(=O)c1cc(-c2ccc(Cl)cc2)nc2ccccc12	1	16	13	18	-4	71*
O=C1C=C(Nc2ccccc2)c2ccccc2C1=O	-8	21	7	24	16	68*
COc1ccc(C(=O)CC(=O)C(=O)Nc2ccccc2Cl)cc1	2	·	·	·	·	56*
CCn1c(SCc2ccccc2)nnc1-c1cccs1	·	31	14	39	37	-6
S=c1[nH]nc(C2CCCCC2)n1/N=C/c1cccc(Cl)c1Cl	-21	24	16	26	33	59*
CCc1ccc(/C=C2/SC(=S)N(CC(=O)Nc3nc4ccccc4s3)C2=O)cc1	-3	2	12	16	26	79*
COc1ccc(S(=O)(=O)NCC(c2ccc(F)cc2)N2CCN(C)CC2)cc1 (configuration not stated)	10	-5	11	6	15	50*
O=C(c1cccc(-c2ccc(O)cc2)c1)N1CCN(c2ccc(F)cc2)CC1	-1	-2	12	7	3	12
C/C(=N\Nc1cc(-c2ccccc2)nc(-c2ccccc2)n1)c1ccc(O)c(C)c1	11	13	16	20	22	98*
Cc1ccc(C(C)C)c(OCC(=O)Nc2sc3c(c2C#N)CC(C)(C)NC3(C)C)c1	-29	31	32	11	37	0
CCC/C=C(\CCC)C(NS(=O)(=O)c1ccc(C(F)(F)F)cc1)c1ccccc1 (configuration not stated)	·	·	·	·	·	71*
O=C(Nc1ccccc1Cc1ccccc1)c1ccccc1NS(=O)(=O)c1ccc(Cl)s1	-9	10	-28	13	20	117*
O=C(Cn1nc2n(c1=O)-c1ccccc1SC2)N/N=C/c1cccnc1	12	1	-1	-11	13	-1
COc1ccc(/C=C/C(=O)NC(=S)NNC(=O)c2cccs2)cc1	-13	6	33	1	-10	94*
